# Bioassay records deposited in PubChem BioAssay by several laboratories.
# Rows were chosen to be rich in hits. Some 2.1% of all compounds tested hit in one or more screens of this group.
# aSyn UTR inh: MLPCN primary screen, SNCA 5' untranslated region | alpha-synuclein 5'UTR reporter, inhibitor activity | inhibition, % (tested at 7.5 µM) | actives 0.82% (n = 300,000); in the data active means inhibition above about 60%; inconclusive means no clear call, values can overlap the other calls;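 further: H4 neuroglioblastoma cells stably carrying SNCA 5'UTR luciferase fusion; 0% = DMSO wells and 100% = positive control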
# KLF5 inh: suppresses KLF5 promoter-driven expression; DLD-1 KLF5 promoter-luciferase reporter, luminescence; actives 0.23% (n = 290,000); inhibition, % at 5 µM;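 active means inhibition above a per-plate limit of that plate's mean compound inhibition plus 3 SD, cut at about 60% in these data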;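 further: 0% = DMSO wells and 100% = LY294002 at 200 µM; higher means less KLF5 promoter-driven luciferase light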
# Wee1 stabilizer: blocks degradation of human Wee1 kinase. P30291. HeLa Luc-Wee1K328M stability, luciferase luminescence; 100% = proteasome inhibitor MG132 effect. reporter increase, % at 5 µM. actives 1.2% (n = 220,000). AID 1321;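 active means activation above the mean of all tested compounds plus 3 SD, set per screening run, cut at about 8.8% in these data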;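 further: cells exposed to compound for 20 h before luminescence read; 0% = DMSO alone and 100% = MG132 at 30 µM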
# Target sequence (P30291 whole entry K328M): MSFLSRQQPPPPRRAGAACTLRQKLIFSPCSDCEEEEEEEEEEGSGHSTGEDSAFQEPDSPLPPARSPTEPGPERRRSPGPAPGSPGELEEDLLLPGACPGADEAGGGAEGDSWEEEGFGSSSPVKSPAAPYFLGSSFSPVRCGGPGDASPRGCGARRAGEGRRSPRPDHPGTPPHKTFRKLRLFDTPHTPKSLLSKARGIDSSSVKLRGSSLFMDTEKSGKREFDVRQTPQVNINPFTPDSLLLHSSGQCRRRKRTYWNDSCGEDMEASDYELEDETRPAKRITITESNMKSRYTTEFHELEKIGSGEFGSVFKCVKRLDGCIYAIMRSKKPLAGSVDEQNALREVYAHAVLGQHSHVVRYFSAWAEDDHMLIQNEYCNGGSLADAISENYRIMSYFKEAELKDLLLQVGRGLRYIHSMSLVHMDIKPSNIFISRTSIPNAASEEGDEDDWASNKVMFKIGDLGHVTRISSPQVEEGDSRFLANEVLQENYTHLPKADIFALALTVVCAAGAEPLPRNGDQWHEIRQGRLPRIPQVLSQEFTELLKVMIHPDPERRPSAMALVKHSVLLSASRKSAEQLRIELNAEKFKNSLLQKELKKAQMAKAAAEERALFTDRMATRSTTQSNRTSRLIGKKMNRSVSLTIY
# Platelet DG rel: platelet dense granule release activity | human platelet-rich plasma, SFLLRN dense granule ATP release, luminescence | inhibition, %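 (compounds screened at 7.5 µM in platelet-rich plasma)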 | actives 0.22% (n = 300,000) | AID 1663;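 active means mean replicate score, as percent of positive control, at or above 50; inconclusive means mean below 50 but at least one replicate at or above 50; inactive means mean and every replicate below 50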
# HIF act: HIF pathway transcriptional activation. activation, % at 7.5 µM (by protocol). actives 0.32% (n = 300,000). U2OS HRE-luciferase reporter, luminescence; normalized: DMSO 0%, desferrioxamine 100%;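 active means mean activation of at least 10% of the iron chelator positive control signal, with at least half of replicates also reaching 10%; inconclusive means mean and replicate majority disagree about reaching 10%; inactive means mean and most replicates under 10%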
# KLF5 confirm: confirmation of KLF5 inhibitors | shares compounds with KLF5 inh | DLD-1 KLF5 promoter firefly luciferase reporter, luminescence | inhibition, % at 4 µM | actives 79% (n = 610) | AID 1834;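 active means inhibition above a set limit taken from the earlier primary screen, cut at about 63% in these data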;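 further: 0% = DMSO wells and 100% = LY294002 at 200 µM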
# IEC-6 tox: counter-screen for KLF5 inhibitors: cytotoxicity in rat IEC-6 cells; shares compounds with KLF5 inh; IEC-6 rat intestinal cells, viability luminescence; inhibition, % at 4 µM; actives 56% (n = 610); AID 1905; in the data active means inhibition above about 23%;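 further: cells exposed to compounds for 48 hours before viability read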
# * hit, by the source's call; ? = inconclusive; . = no result given.
SMILES,aSyn UTR inh,KLF5 inh,Wee1 stabilizer,Platelet DG rel,HIF act,KLF5 confirm,IEC-6 tox
Nc1nc(Cl)nc2ncn(Cc3ccccc3)c12,16,1,.,-6,-29,.,.
Cc1ccc(S(=O)(=O)NN2C(=O)c3ccccc3NC2(C)C)cc1,26,7,-2,-10,0,.,.
CCCN(C(=O)c1c(CC)noc1C)c1c(N)n(Cc2ccccc2)c(=O)[nH]c1=O,2,.,.,.,-2,.,.
C/C(=N\NC(=O)c1c(C)nc2ccccn12)c1ccc(O)cc1O,84*,69*,.,1,13*,84*,39*
CCC1CCCCN1C(=O)c1cc(COc2ccc(-n3cncn3)cc2)on1 (centres undefined),3,-8,.,10,-1,.,.
CCN(C(=O)COC(=O)c1cc(-c2ccccc2)nc2c1c(C)nn2-c1ccccc1)C1CCS(=O)(=O)C1 (centres undefined),3,-20,-1,6,0,.,.
CC(C)(C)c1ccc(-c2noc(CCC(=O)NCc3ccco3)n2)cc1,77*,62*,1,-2,0,65*,11
Cc1cc(=O)oc2cc(OCC(=O)Nc3nccs3)ccc12,-51,-114,.,-3,2,.,.
CC(C)NC(=O)CSc1c2c(nc3ccccc13)CCCC2,-29,1,-2,-1,0,.,.
O=C1CCCN1c1ccc(S(=O)(=O)Nc2ccc3c(c2)OCCO3)cc1,-1,78*,4,1,1,70*,41*
CCOC(=O)C1(CCOc2ccccc2)CCN(Cc2ccc(O)c(OCC)c2)CC1,-47,-31,.,0,-1,.,.
Nc1nnc(/C=C/c2ccccc2)s1,-60,-12,2,1,1,.,.
CC1CCN(Cc2c(C(=O)N/N=C/c3cc(Br)ccc3O)nnn2-c2nonc2N)CC1,77*,70*,.,13,53*,84*,42*
COC(=O)c1cc(C(=O)N2CCN(c3cccc(Cl)c3)CC2)cc([N+](=O)[O-])c1,38,70*,0,-6,-1,76*,56*
COc1ccc(/C=N/NC(=O)COc2ccccc2-c2ccccc2)cc1,70*,65*,3,-1,0,77*,54*
CCO[C@H]1OC(C(=O)NCc2nc3ccccc3[nH]2)=C[C@@H](C2CC2)[C@@H]1CCCO,80*,72*,1,-3,2,78*,64*
Cc1cc(C(=O)CN2C(=O)NC(C)(c3ccccc3)C2=O)c(C)n1CC1CCCO1 (centres undefined),-18,-1,3,12,0,.,.
Cc1ccc(NC(=S)Nc2cccc(-c3n[nH]c(=S)o3)c2)cc1,-57,4,2,28,-3,.,.
Cc1ccc(C(=O)N/N=C/c2cc(Br)ccc2O)cn1,3,83*,.,-10,16*,87*,9
CCCOc1ccc2c(c1)C(=NN=C(N)N)c1cc(OCCC)ccc1-2,-46,-38,.,7,-1,.,.
Cc1ccc(CSc2nnc(SCC(=O)N/N=C/c3c[nH]c4ccccc34)s2)cc1,13,-17,-1,-1,0,.,.
Cc1cc(/C=N/Nc2ncnc(N)c2[N+](=O)[O-])c(C)n1-c1ccccc1,95*,67*,-5,67*,.,97*,4
C/C(=N/NC(=O)c1ccc(C(C)(C)C)cc1)c1ccccn1,57,.,.,-13,1,.,.
CNC1=C(N(C(C)=O)c2ccc(Br)cc2)C(=O)c2ccccc2C1=O,111*,97*,-5,-4,-6,94*,18
CN(CC(=O)Nc1ccccc1Cl)C(=O)CCc1nc2ccccc2c(=O)[nH]1,3,.,.,21,-1,.,.
SMILES,aSyn UTR inh,KLF5 inh,Wee1 stabilizer,Platelet DG rel,HIF act,KLF5 confirm,IEC-6 tox
C[C@@H]1CN(C(=O)c2nc3ccc(Cl)cn3c2CN(C)CCc2cnn(C)c2)C[C@H](C)O1,4,-7,.,-4,0,.,.
COc1ccc(N/N=C/c2c(C(=O)O)ccc3ccccc23)cc1,56,73*,2,0,50*,91*,7
Cc1ccc(C(=O)n2nc(-c3ccccc3)nc2NCc2ccco2)cc1,-68,-40,3,0,0,.,.
CCOc1ccccc1N(CC(=O)NC1CCCC1)S(=O)(=O)c1ccc(C)cc1,24,11,.,0,-36,.,.
O=C(Nc1ccccc1N1CCN(C(=O)c2ccc(Cl)cc2)CC1)c1cccc(F)c1,21,3,.,-2,0,.,.
COc1ccc(-c2nn(CCC#N)cc2C(=O)Nc2cccc(C(=O)O)c2)cc1OC,-5,-38,.,0,-2,.,.
CCCC(=O)NC(c1ccc(Cl)cc1)c1ccc2cccnc2c1O (centres undefined),47,78*,.,9,92*,82*,77*
COc1cccc(NC(=O)c2ccc3c(c2)OCO3)c1,-23,-57,.,12,3,.,.
CCOC(=O)N1CCC(NC(=O)c2ccc3c(c2)N=C(C)c2c(C)ccc(C)c2S3)CC1,37,71*,.,-4,1,87*,61*
CC(C)C(=O)NC(c1ccco1)c1ccc2cccnc2c1O (centres undefined),63*,67*,6,-3,22*,96*,40*
COc1ccccc1N1CCN(C(=O)C2c3ccccc3Oc3ccccc32)CC1,81*,70*,5,0,0,70*,57*
CCCCCCCCCCn1ccc(=N)cc1,106*,86*,-3,-1,-2,70*,62*
CCc1ccc(NC(=O)c2cnn3ccccc23)cc1,78*,87*,-2,17,-3,82*,3
COc1ccccc1N1CCN(Cc2cc(Br)c(O)c3ncccc23)CC1,77*,93*,-1,1,12*,65*,-2
CCN1C=CC(=C2C(=O)c3ccccc3C2=O)C=C1,96*,87*,-2,53*,-8,96*,9
O=C(NC1CCCC1)C(c1ccc(F)cc1)N(C(=O)c1csnn1)C1CC1 (centres undefined),20,10,.,3,0,.,.
COc1ccc(C(=O)CN2C(=O)c3ccccc3S2(=O)=O)cc1,101*,72*,-5,-12,-4,56,-4
COC(=O)c1ccc(C(=O)OC)c(NC(=O)COC(=O)CCOc2ccc(C)cc2)c1,-6,.,.,-9,0,.,.
CC1(C)CC(NC(=S)NCc2ccc3c(c2)OCO3)CC(C)(C)N1,-11,-23,1,-12,0,.,.
CC(C)CC(=O)NC(c1cccs1)c1ccc2cccnc2c1O (centres undefined),74*,77*,6,-3,68*,86*,50*
CN1CCCC(OC(=O)c2ccccc2Br)C1 (centres undefined),2,-27,.,1,0,.,.
Cc1conc1NC(c1cccs1)c1ccc2cccnc2c1O (centres undefined),66*,70*,-1,7,3,23,5
CSc1nc(N(C)NC(=O)c2ccccc2)c2ccccc2n1,54,76*,0,2,-1,75*,65*
Cc1nn(C)cc1C(C)NC(=O)c1cc(COc2ccc(F)c(F)c2)on1 (centres undefined),-13,-23,.,-4,1,.,.
